Each structure is given as a SMILES string.

A short description of this test: enhancers of NK cell killing of ovarian tumor cells, primary screen, imaging, OVCAR3, primary NK cells, calcein-AM imaging (AID 1508625).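 Further: compound given to NK cells 16 h before adding targets at 1.5 to 1 ratio.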 To be noted: OVCAR3 lysis by primary NK cells, at 5 µM; z-score: measured here: robust Z-score, single-point normalisation.
Turning to `Cc1cc(Cl)ccc1OC(C)C(=O)n1cnc2ccccc21` (stereo unspecified), the corrected activity, negative = more killing was -1.02% and the z-score was -0.42.
On the same counts, the results for `COC(=O)c1ccc(COC(=O)c2ccccc2Cl)cc1` are -2.71% and -1.51.
On the same counts, the results for `COC(=O)c1ccc(C=NNc2nc(-c3ccc(Cl)cc3)cs2)cc1` are -2.03% and -0.861.
The like results for `CC1CCCC(C(=O)OCc2ccccc2)N1` (stereo unspecified) were, in that order, -4.16% and -1.64.
For `COc1ccc(C(=O)Nc2ccc(-c3nc4cc(C)cc(C)c4o3)cc2)cc1OC`, the corrected activity, negative = more killing was 2.2% and the z-score was 0.681.
On the same counts, the results for `OCCNCCCOc1cccc(Cl)c1Cl` are 2.34% and 0.743.
The like results for `CCN1CCN(C(=O)c2oc3ccc(S(=O)(=O)N4CCCCCC4)cc3c2C)CC1` were, in that order, -6.41% and -1.6.
For `Cc1ccccc1CSC1=NCCN1C(=O)c1ccc(OC(C)C)cc1`, the corrected activity, negative = more killing was -4.64% and the z-score was -1.14.
Take `COc1ccc(-c2csc(Nc3ccc(NC(C)=O)cc3)n2)cc1OC`: the corrected activity, negative = more killing is 1.84% and the z-score is 0.823.
The like results for `Cc1ccc(C2C(=C(O)c3ccc(Cl)cc3)C(=O)C(=O)N2CCCn2ccnc2)cc1` (stereo unspecified) were, in that order, -3.13% and -1.2.
On the same counts, the results for `COc1ccc(C)cc1NC(=O)c1oc(=O)c2ccccc2c1-c1ccccc1` are -11.3% and -2.78.
Regarding `COC(=O)c1ccc(COC(=O)c2ccncc2)cc1`, the corrected activity, negative = more killing is -0.707% and the z-score was -0.393.
The like results for `Cc1ccc(NC(=O)c2cc(S(=O)(=O)NCCc3ccccc3)ccc2F)cc1F` were, in that order, -5% and -1.35.
`CCCOc1cccc(C(=O)Nc2ccc3nn(-c4ccc(OC)cc4)nc3c2)c1`: the z-score was -1.21 and the corrected activity, negative = more killing is -3.41%.
On the same counts, the results for `O=C(CCCCCn1c(=S)[nH]c2cc3c(cc2c1=O)OCO3)N1CCN(c2ccc(Cl)cc2)CC1` are -0.597 and -2.25%.
On the same counts, the results for `COc1ccc(C2NC(=O)c3c(sc4c3CCCC4)N2)cc1OC` (stereo unspecified) are -1.1 and -2.78%.
On the same counts, the results for `Cc1ccc(OCC(=O)Nc2ccc(N3CCOCC3)c(Cl)c2)cc1` are -1.77 and -5.7%.
As to `O=C(Oc1ccc(C(=S)N2CCCCC2)cc1)c1ccccc1`, the z-score is -0.857 and the corrected activity, negative = more killing was -2.77%.
On the same counts, the results for `O=C1C2C3CC(C(Br)C3Br)C2C(=O)N1c1cccc2ccccc12` (stereo unspecified) are -1.41 and -3.98%.
The like results for `CC1(C(=O)NCC2CCCO2)CCC(=O)N1CCc1ccccc1` (stereo unspecified) were, in that order, -1.92 and -6.77%.
On the same counts, the results for `CC(=O)Oc1ccc(-c2nc3ccc(OC(C)=O)cc3c(=O)o2)cc1` are -1.44 and -3.33%.
In the case of `CC1CCC(NC2CCCc3c2[nH]c2ccc([N+](=O)[O-])cc32)C1` (stereo unspecified), the corrected activity, negative = more killing is 3.64% and the z-score is 1.59.
The like results for `O=C1CCC(=O)N1c1ccc(NCc2ccc(Cl)cc2)c([N+](=O)[O-])c1` were, in that order, -4.48% and -1.63.
Consider `CCCCCCCNC(=O)c1ccc2c(c1)ncn2-c1cccc(F)c1`, for which the z-score was -0.976 and the corrected activity, negative = more killing is -3.62%.
As to `COc1ccc(C(N)=NOC(=O)CSc2ccccc2)cc1`, the corrected activity, negative = more killing is -1.04% and the z-score is -0.576.
The like results for `CCOC(=O)c1ccc(N=c2oc3ccccc3cc2C(=O)Nc2ccccc2)cc1` were, in that order, 2.85% and 1.01.
The like results for `CCc1ccc(-c2nc3ccccc3c(C(=O)O)c2C)cc1` were, in that order, -3.44% and -1.41.
In the case of `O=c1c2cc(N3CCCCC3)ccc2[nH]c(=S)n1Cc1ccccc1`, the corrected activity, negative = more killing was -6.78% and the z-score was -1.8.
On the same counts, the results for `c1ccc(-c2ccccc2OCCN2CCNCC2)cc1` are 1.89% and 1.05.
On the same counts, the results for `CCOc1ccc(NC(=O)c2c(NCc3ccncc3)sc3c2CCCCC3)cc1` are -0.239% and -0.0869.
On the same counts, the results for `CC(=O)Oc1ccc(C(=O)Nc2nc3ccc4ccccc4c3s2)cc1` are -1.08% and -0.335.
As to `COCCNC(=O)c1cc2cc3ccc(Cl)cc3nc2o1`, the z-score is -0.897 and the corrected activity, negative = more killing is -3.66%.
As for `Cc1cc(Nc2cccc(C(=O)O)c2)n2ncnc2n1`, the z-score is 0.457 and the corrected activity, negative = more killing was 1.47%.
On the same counts, the results for `CC(C)c1ccc(OCC(=O)Nc2ccc3c(c2)OCCO3)cc1` are -0.869 and -2.45%.
On the same counts, the results for `Cc1c(C(=O)OC(C)C)sc(NC(=O)c2cc3ccccc3c(=O)o2)c1C(=O)OC(C)C` are -1.65 and -4.01%.
On the same counts, the results for `COC(=O)c1ccc(-n2nnnc2SCC(=O)Nc2ccc(F)cc2)cc1` are -2 and -6.69%.
For the compound `Cn1c(SCC(=O)Nc2cccc3ccccc23)nc2c([nH]c3ccccc32)c1=O`, the z-score was -2.32 and the corrected activity, negative = more killing was -9.34%.
Turning to `Cc1cc(C)cc(NC(=O)c2cc(S(=O)(=O)NC3CCCCC3)ccc2F)c1`, the corrected activity, negative = more killing was -5.25% and the z-score is -1.42.

The values above are taken from PubChem BioAssay AID1508625 (Wald Lab, School of Medicine, Case Western Reserve …, 2021).
